# Experimental data from PubChem BioAssay (NCI).
# The panel holds about 83,000 compounds, 20% with a hit somewhere; the sample as a whole holds those more often.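 Testing used 96-well plates and a 48-hour single-concentration exposure. Example: -40 means 40% of the starting cells died.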 Values without a mark were called inactive. Activity calls are given as the source filed them. The calls were made as follows: active = growth percent below 10; inactive = the rest.
# Legend:
# Test in all cases: NCI-60 one-dose screen, 48 h (100 = growth as untreated, 0 = no growth, -100 = all killed)
# Conditions in all cases: 10 µM unless noted
# NCI-H23 lung = test system: NCI-H23 lung
# NCI-H226 lung = test system: NCI-H226 lung
# NCI-H322M lung = test system: NCI-H322M lung
# HOP-62 NSCLC = test system: HOP-62 NSCLC
# NCI-H460 lung = test system: NCI-H460 lung
# 786-0 renal = test system: 786-0 renal
# MDA-MB-231 breast = test system: MDA-MB-231 breast
# SF-268 CNS = test system: SF-268 CNS
# SF-539 CNS = test system: SF-539 CNS
# U251 CNS = test system: U251 CNS
# UACC-62 melanoma = test system: UACC-62 melanoma
# SK-MEL-28 melanoma = test system: SK-MEL-28 melanoma
# SN12C renal = test system: SN12C renal
# UO-31 renal = test system: UO-31 renal
# OVCAR-8 ovarian = test system: OVCAR-8 ovarian
# OVCAR-3 ovarian = test system: OVCAR-3 ovarian
# MDA-MB-435 melanoma = test system: MDA-MB-435 melanoma
# SW-620 colon = test system: SW-620 colon
# MCF7 breast = test system: MCF7 breast
# KM12 colon = test system: KM12 colon
Structure (SMILES),growth (NCI-H23 lung),growth (NCI-H226 lung),growth (NCI-H322M lung),growth (HOP-62 NSCLC),growth (NCI-H460 lung),growth (786-0 renal),growth (MDA-MB-231 breast),growth (SF-268 CNS),growth (SF-539 CNS),growth (U251 CNS),growth (UACC-62 melanoma),growth (SK-MEL-28 melanoma),growth (SN12C renal),growth (UO-31 renal),growth (OVCAR-8 ovarian),growth (OVCAR-3 ovarian),growth (MDA-MB-435 melanoma),growth (SW-620 colon),growth (MCF7 breast),growth (KM12 colon)
COc1cc2c(cc1OC)CN(C)C(C)C2 (stereo not drawn),101%,96.8%,106%,92%,106%,101%,110%,96%,105%,101%,89.4%,106%,94.2%,93%,105%,113%,101%,100%,95.5%,102%
O=S(=O)(F)c1ncnc2nc[nH]c12,95.5%,89.6%,97.9%,86.5%,103%,97.6%,93.9%,70%,88.1%,98.5%,89.8%,97%,91.8%,66.9%,100%,60.7%,100%,95.4%,84.1%,81.8%
[N-]=[N+]=NC(C(=O)O)c1ccccc1 (stereo not drawn),99.2%,125%,101%,101%,115%,103%,110%,118%,93.9%,104%,117%,105%,119%,88.9%,100%,118%,99.9%,107%,88.2%,111%
Nc1ncnc2c1c(C(=O)NO)cn2C1OC(CO)C(O)C1O (stereo not drawn),-4.58% (active),13.6%,3.28% (active),5.73% (active),-21.6% (active),9.38% (active),-6.16% (active),-24.7% (active),-32.4% (active),11.9%,-86.1% (active),-52.3% (active),-31.9% (active),-58.2% (active),-20.2% (active),-49.3% (active),-72% (active),-3.16% (active),-47.3% (active),-29.9% (active)
CC[C@@H](C)/C=C(C)/C=C/C(=O)c1c(O)c(-c2ccc(O)cc2)cn(O)c1=O,19.6%,-1.76% (active),22.5%,9.35% (active),1% (active),0.309% (active),,-0.607% (active),5.1% (active),3.54% (active),-31.6% (active),34.7%,13.6%,-8.98% (active),4.95% (active),25.7%,24.1%,20.2%,15.4%,23.5%
CC(C)[C@]12O[C@H]1[C@@H]1O[C@]13[C@]1(O[C@H]1C[C@H]1C4=C(CC[C@@]13C)C(=O)OC4)[C@@H]2OC(=O)OC(C)(C)C,-28% (active),12.6%,3.68% (active),16.6%,2.11% (active),11.9%,21.8%,-2.29% (active),-20.2% (active),15.5%,-51.4% (active),-1.69% (active),20%,1.21% (active),16.8%,5.42% (active),-73.6% (active),1.09% (active),18.5%,2.1% (active)
CC(C)C1c2ccc(O)cc2Oc2nc(N)c(C#N)c(N)c21 (stereo not drawn),105%,93.6%,93.8%,92.9%,107%,96.1%,89.9%,112%,93.5%,95.8%,,117%,103%,89.2%,96.2%,124%,103%,115%,124%,103%
O=C(NCc1ccc([N+](=O)[O-])cc1)Nc1ccc(S(=O)(=O)F)cc1,81.3%,63.7%,88.3%,70.5%,95.8%,80.1%,80.4%,89.9%,88.3%,85.7%,65.1%,96%,85.8%,61.2%,80%,87%,92.8%,91.8%,83.7%,84.2%
